pPAFAH FP inh: inhibitors of human plasma PAF acetylhydrolase (pPAFAH); Q13093; recombinant pPAFAH, FP-rhodamine probe fluorescence polarization; inhibition, % at 3.39 µM; 1.5% of 330,000 active; AID 463082;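 active means inhibition above the mean inhibition across the screen plus 3 SD, cut at about 25% in these data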;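 further: inhibitors block binding of the rhodamine activity-based probe so polarization drops; 0% = enzyme with DMSO and 100% = wells lacking pPAFAH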
PAFAH2 inh: inhibitors of human PAFAH2 | recombinant PAFAH2, FP-rhodamine activity probe, fluorescence polarization | inhibition, % at 3.39 µM | 0.99% of 340,000 active | AID 492956;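 active means inhibition above the mean over all tested compounds plus 3 SD, cut at about 30% in these data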;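 further: inhibitors block probe labeling of enzyme so polarization drops; 0% = enzyme with DMSO and 100% = wells lacking PAFAH2 protein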
PAFAH1B3 FP inh: blocks human PAF acetylhydrolase 1B catalytic subunit 3. recombinant PAFAH1B3, FP-rhodamine probe, fluorescence polarization. Q15102. 0.28% of 340,000 active. inhibition, % at 3.39 µM. AID 492972;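 active means inhibition above the screen-wide average of all tested compounds plus 3 SD, cut at about 25% in these data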;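 further: 0% = enzyme with DMSO only and 100% = wells lacking PAFAH1B3 protein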
Target sequence (Q15102 whole entry, looked up): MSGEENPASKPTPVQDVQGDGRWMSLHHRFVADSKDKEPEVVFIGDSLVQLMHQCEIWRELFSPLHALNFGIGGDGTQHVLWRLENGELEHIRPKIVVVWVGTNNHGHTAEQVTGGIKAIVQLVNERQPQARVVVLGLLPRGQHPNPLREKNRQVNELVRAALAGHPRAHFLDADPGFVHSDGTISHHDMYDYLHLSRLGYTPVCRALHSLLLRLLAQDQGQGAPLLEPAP
PAFAH1B2 inh: blocks human PAF acetylhydrolase 1b catalytic subunit 2; P68402; recombinant PAFAH1B2, FP-rhodamine activity probe, fluorescence polarization; inhibition, % at 3.39 µM; 1.2% of 340,000 active; AID 492953;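 active means inhibition above the mean of all tested compounds plus 3 SD, cut at about 24% in these data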;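 further: 0% = enzyme with DMSO and 100% = wells lacking PAFAH1B2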
Target sequence (P68402 whole entry, looked up): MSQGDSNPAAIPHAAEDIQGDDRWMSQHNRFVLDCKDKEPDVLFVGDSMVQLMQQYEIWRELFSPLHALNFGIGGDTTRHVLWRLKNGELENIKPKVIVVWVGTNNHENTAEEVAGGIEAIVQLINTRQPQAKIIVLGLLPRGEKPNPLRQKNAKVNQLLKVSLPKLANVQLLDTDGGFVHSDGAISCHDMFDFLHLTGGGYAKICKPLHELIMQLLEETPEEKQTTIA
TCR-CD3 inh: human TCR-CD3 binding inhibition; inhibition, % at 9.4 µM; TAMRA-labeled TCR probe fluorescence, biochemical; 0.37% of 360,000 active;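 further: recombinant mutant TCR 2C K166C tagged with TAMRA read by polarization; 0% = receptor in buffer alone and 100% = receptor with positive control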
PAFAH1B3 confirm: confirmation of human PAFAH1B3 inhibitors; recombinant PAFAH1B3, FP-Rh activity-based probe, fluorescence polarization; inhibition, % at 3.39 µM; 30% of 390 active; shares compounds with PAFAH1B3 FP inh;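 active means average inhibition over triplicate runs above the hit cutoff set in the earlier primary screen, cut at about 25% in these data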;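 further: 0% = enzyme with DMSO and 100% = wells lacking PAFAH1B3 protein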
BSA probe FL: interferes with TAMRA-BSA probe, flagging TCR-CD3 hits; shares compounds with TCR-CD3 inh; TAMRA-labeled BSA probe fluorescence counterscreen; inhibition, % at 9.4 µM; 10% of 1,200 active; in the data active means inhibition above about 23%;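 further: 0% = buffer low control and 100% = reference high control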
TCR-CD3 conf: TCR-CD3 interaction inhibition, confirmation. AID 652036. 48% of 1,200 active. inhibition, % at 9.4 µM. shares compounds with TCR-CD3 inh. TAMRA-labeled TCR probe fluorescence binding assay
Numbers without * were called inactive; x = no result given; + = active, no number. This is a sample that favours compounds with a hit; in the whole collection about 2.7% have one here. Unless noted, no stated cut-off is given here; in the data, active means inhibition above about 19%; inactive means the rest.

SMILES	pPAFAH FP inh	PAFAH2 inh	PAFAH1B3 FP inh	PAFAH1B2 inh	TCR-CD3 inh	BSA probe FL	TCR-CD3 conf	others
CCOC(=O)C1CCCN(c2ccc([N+](=O)[O-])c3nonc23)C1 (stereo not drawn)	x	46.2*	39.0*	50.3*	139.6*	168.5*	133.5*
CN(C)[C@@H]1C(=O)C(C(N)=O)=C(O)[C@@]2(O)C(=O)C3=C(O)c4c(O)cccc4[C@@](C)(O)C3C[C@@H]12 (stereo partly drawn)	31.9*	20.8	29.7*	15.8	23.4*	-4.5	-1.8	PAFAH1B3 confirm=13.0
CN1C(=O)C[N+]([O-])=C(c2ccccc2)c2cc(Cl)ccc21	x	8.1	7.0	-2.1	1.3	x	x
Cc1ccc(/C=C2\C(=O)NC(=S)N(c3ccc(F)cc3)C2=O)s1	-4.2	19.9	-2.0	9.5	-27.5	x	x
CC/C(=N\NC(=O)c1ccccc1)c1c(O)n(C2CCCCC2)c(=O)[nH]c1=O	1.6	6.6	3.9	8.6	19.9*	-4.4	13.8
O=C(N/N=C/c1c(O)n(CCc2ccccc2)c(=O)[nH]c1=O)c1ccncc1	4.5	1.4	11.7	6.6	8.4	x	x
NC(=O)c1cc(N2CC2)c([N+](=O)[O-])cc1[N+](=O)[O-]	3.3	-4.2	4.1	0.7	0.0	x	x
O=C(N/N=C/c1c(O)n(CCc2ccccc2)c(=O)[nH]c1=O)c1ccccc1O	22.0	3.7	12.9	8.7	23.0*	-4.5	27.5*
COC(=O)c1nc(-c2ccc3c(n2)C(=O)C(N)=C(OC)C3=O)c(N)c(-c2ccc(OC)c(OC)c2O)c1C	12.3	22.4	70.3*	23.5	4.8	x	x	PAFAH1B3 confirm=66.8*
COC1=CC=C2[C@H]3Cc4ccc(OC)c5c4[C@@]2(CCN3C)[C@H]1O5	-1.0	0.9	3.3	6.5	-1.5	x	x
CC/C(=N\NC(=O)c1ccccc1Cl)c1c(O)n(C2CCCCC2)c(=O)[nH]c1=O	0.5	9.1	10.9	8.7	20.6*	-4.6	17.5
COc1ccc(CCN)cc1O	5.9	9.0	-5.5	6.9	9.7	x	x
CCOC(=O)CNC(=O)N1Cc2cc(Br)ccc2-n2nncc2C1	x	x	x	x	36.0*	-1.9	4.1
CCN1CCN(S(=O)(=O)c2cnc(Cl)c(Br)c2)CC1	-2.1	1.2	-2.9	2.2	-1.3	x	x
COC1C(C)OC(OC2CC(C)(O)Cc3cc4c(c(O)c32)C(=O)c2c(O)cc3c(c2C4=O)OC2OC3(C)C(O)C(N(C)C)C2O)C(OC)C1(C)OC (stereo not drawn)	x	-8.7	-22.4	1.0	80.3*	51.4*	39.9*
CC[n+]1c(-c2ccccc2)c2cc(N)ccc2c2ccc(N)cc21	x	81.6*	90.2*	64.7*	89.6*	102.8*	92.8*
CC1(C)C(=O)C=C[C@]2(C)[C@H]3CC[C@@]4(C)[C@H](c5ccoc5)OC(=O)[C@H]5O[C@]54[C@]3(C)[C@H](O)C[C@@H]12	0.8	x	x	x	x	x	x
Cc1ccc(/C=C2\C(=O)NC(=S)N(c3ccccc3F)C2=O)s1	0.1	-1.9	-66.6	-26.8	44.8*	-30.5	-16.1
O=C(N/N=C/c1c(O)n(-c2cccc3ccccc23)c(=O)[nH]c1=O)c1ccncc1	8.4	4.7	7.4	6.8	22.3*	-5.8	10.2
O=C(CCN1CC1)OCCOC(=O)CCN1CC1	x	-3.7	0.9	-1.3	0.8	x	x
CCC(=NCCCN1CCOCC1)c1c(O)n(-c2ccccc2C)c(=O)[nH]c1=O	-1.3	1.8	-4.4	0.4	-5.4	x	x
Cc1ccc(-n2c(O)c(/C=N/NC(=O)c3ccncc3)c(=O)[nH]c2=O)cc1C	7.5	2.6	0.0	2.6	6.4	x	x
CCC(=NC1CC1)c1c(O)n(C2CCCCC2)c(=O)[nH]c1=O	-0.1	3.9	6.3	1.0	4.8	x	x
COc1ccc(-c2ccc3c(c2)CN(C(=S)NCCc2ccccc2)Cc2cnnn2-3)cc1	x	x	x	x	26.3*	8.3	16.9
O=C1NC(=O)N(c2ccccc2)C(=O)/C1=C/c1ccoc1	12.5	2.6	12.6	-4.5	24.1*	-0.6	4.4
CCOC(=O)CNC(=O)N1Cc2cc(-c3ccc(OC)cc3)ccc2-n2nncc2C1	x	x	x	x	-0.8	x	x
NCCc1cc(O)c(O)cc1O	x	71.5*	88.2*	54.6*	170.3*	+	+

Screening data as filed in PubChem.
